Assay results taken from PubChem BioAssay (Tox21).
Inconclusive results are not listed. Where a call stands in place of a potency, no number is given. The source made the active and inactive calls. Unless noted, calls come from the whole dose curve; as a rule, active = well fitted curve in the direction sought with a large enough effect in the repeat runs; inconclusive = weak or mixed curves; inactive = no such curve, though single readings can be large; an effect the other way counts as inactive or inconclusive.

Key:
[1] = qHTS assay for small molecules that induce genotoxicity in human embryonic kidney cells expressing luciferase-tagged ATAD5 (AID 651632); note: nearly all actives have a fitted effect of over 15% in size; note: potency is the fitted concentration of half-maximal effect
Outline: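 Increased luciferase signal from ATAD5-tagged reporter cells indicates DNA-damage-driven ATAD5 induction. HEK293T cells are treated for 16 hr at 37C before detection with Amplite.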

[2] = qHTS assay for small molecule agonists of the p53 signaling pathway - cell viability (AID 651633; calls by dose curve; note: nearly all actives have a fitted effect of over 30% in size; note: potency is the fitted concentration of half-maximal effect)
Outline: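 p53RE-bla cells, seeded at 4,000 per well and rested 5 h at 37 C/5% CO2, received compounds in DMSO for 16 h at 37 C. CellTiter-Glo was then added, and luminescence was read after 30 min at room temperature to gauge cytotoxicity.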

[3] = qHTS assay for small molecules that induce genotoxicity in human embryonic kidney cells expressing luciferase-tagged ATAD5 - cell viability (AID 651634; calls by dose curve; note: nearly all actives have a fitted effect of over 25% in size; note: potency is the fitted concentration of half-maximal effect)
Outline: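 Cytotoxicity counterscreen in HEK293T cells bearing an ATAD5-luciferase reporter: live-cell protease activity measured by CellTiter-Fluor fluorescence after 15.5 hr compound exposure.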

[4] = qHTS assay for small molecule disruptors of the mitochondrial membrane potential - cell viability (AID 720634; calls by dose curve; note: nearly all actives have a fitted effect of over 20% in size; note: potency is the fitted concentration of half-maximal effect)
Outline: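 After overnight attachment at 37 C, HepG2 cells received compound or DMSO vehicle for 1 hr. Viability is then taken from ATP-driven luminescence following a 30 min room-temperature CellTiter-Glo step.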

[5] = qHTS assay for small molecule disruptors of the mitochondrial membrane potential (AID 720635); note: potency is the fitted concentration of half-maximal effect
Outline: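 HepG2 cells (2,000/well) attached overnight at 37C, then took compound for 1 hr at 37C, 5% CO2. Mito-MPS dye was added for 30 min; fluorescence was read at 490/535 nm (monomers) and 540/590 nm (aggregates).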

[6] = qHTS assay to test for compound auto fluorescence at 590 nm (red) in HepG2 cells (AID 720674)
Outline: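 Intrinsic compound fluorescence in the red window (Ex/Em 540/590 nm) is measured in attached HepG2 cells exposed for 1 hr, DMSO vehicle as baseline, benchmarked to Rose Bengal sodium.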

[7] = qHTS assay to test for compound auto fluorescence at 535 nm (green) in HepG2 cells (AID 720675)
[8] = qHTS assay to test for compound auto fluorescence at 460 nm (blue) in HEK293 cells (AID 720678); note: potency is the fitted concentration of half-maximal effect
Outline: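 Cells were seeded and left to adhere for 4-5 hr at 37C. Compounds were then pin-transferred. After an overnight incubation at 37C under 5% CO2, intrinsic fluorescence at 405/460 nm was measured and referenced to triamterene.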

[9] = qHTS assay to test for compound auto fluorescence at 590 nm (red) in HEK293 cells (AID 720679)
Outline: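 Each well held 2,000 HEK293 cells in medium containing 10% dialyzed FBS. Following 4-5 hr attachment at 37C, 23 nL test compound or DMSO was added; plates sat overnight, and red fluorescence (540/590nm) was recorded.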
Tags give direction and shape of the fitted curve or compound fluorescence and quenching.

Row | SMILES | Potency [1] | Potency [2] | Potency [3] | Potency [4] | Potency [5] | outcome [6] | outcome [7] | Potency [8] | outcome [9] | fluorescence, relative to Rose Bengal [6] | fluorescence, % of triamterene [8] | fluorescence, % of fluorescent control [9]
1 | Nc1nnc(-c2ccc([N+](=O)[O-])o2)o1 | inactive | inactive | inactive | inactive | 61.1 µM (active) | inactive | inactive | inactive | inactive | – | – | –
2 | Oc1cccc(Nc2ccccc2)c1 | inactive | inactive | inactive | inactive | 25.4 µM (active) | – | – | inactive | inactive | – | – | –
3 | CC(C)(c1ccccc1)c1ccccc1 | inactive | inactive | inactive | inactive | – | inactive | inactive | inactive | inactive | – | – | –
4 | N#CCCN(CCO)CCO | inactive | inactive | inactive | inactive | inactive | inactive | inactive | inactive | inactive | – | – | –
5 | Oc1c(I)cc(I)c2cccnc12 | inactive | 10.6 µM (active) | inactive | inactive | – | inactive | inactive | inactive | inactive | – | – | –
6 | Cc1ccccc1N=C(N)Nc1ccccc1C | inactive | inactive | inactive | inactive | – | inactive | inactive | inactive | inactive | – | – | –
7 | COC(=O)CCS | inactive | inactive | – | inactive | inactive | inactive | inactive | inactive | inactive | – | – | –
8 | CN1C[C@H](C(=O)N[C@]2(C)O[C@@]3(O)[C@@H]4CCCN4C(=O)[C@H](Cc4ccccc4)N3C2=O)C[C@@H]2c3cccc4[nH]cc(c34)C[C@H]21 | inactive | inactive | – | inactive | – | inactive | inactive | inactive | inactive | – | – | –
9 | CC1=C(CC=O)C(C)(C)CCC1 | inactive | inactive | inactive | – | – | inactive | inactive | inactive | inactive | – | – | –
10 | Cc1ccc(Cl)c(Nc2ccccc2C(=O)O)c1Cl | inactive | inactive | inactive | inactive | – | inactive | inactive | inactive | inactive | – | – | –
11 | CCCCC(CC)CN (stereo not drawn) | inactive | inactive | inactive | – | – | inactive | inactive | inactive | inactive | – | – | –
12 | Oc1cc2c(cc1O)[C@H]1c3ccc(O)c(O)c3OC[C@@]1(O)C2 | inactive | inactive | 69.4 µM (active) | inactive | – | inactive | – | inactive | inactive | – | – | –
13 | CCOC(=O)C1=C(C)NC(C)=C(C(=O)OC)C1c1cccc(Cl)c1Cl (stereo not drawn) | inactive | inactive | inactive | – | 19.7 µM (active) | – | inactive | inactive | inactive | – | – | –
14 | CN(C)CCC=C1c2ccccc2C=Cc2ccccc21 | inactive | inactive | inactive | inactive | – | inactive | inactive | inactive | inactive | – | – | –
15 | OCCN1CCN(CCCN2c3ccccc3Sc3ccc(Cl)cc32)CC1 | inactive | inactive | inactive | inactive | – | – | – | – | – | 0.837% [at 18.6 µM] (inactive) | -0.38% [at 18.6 µM] (inactive) | -0.0409% [at 18.6 µM] (inactive)
16 | CC(=O)c1ccc([N+](=O)[O-])cc1 | inactive | inactive | inactive | – | – | – | inactive | inactive | inactive | – | – | –
17 | C[C@]12CC[C@@H]3c4ccc(O)cc4CC[C@H]3[C@@H]1CC[C@@H]2OC(=O)CCC1CCCC1 | inactive | inactive | inactive | – | 17.2 µM (active) | – | inactive | inactive | inactive | – | – | –
18 | C[C@@H]1CC(=O)NN=C1c1ccc(NN=C(C#N)C#N)cc1 | inactive | 6.68 µM (active) | 23.7 µM (active) | – | 23.7 µM (active) | inactive | inactive | inactive | inactive | – | – | –
19 | Nc1ccc(N=Nc2ccccc2)c(N)c1 | 2.12 µM (active) | inactive | – | – | 4.75 µM (active) | inactive | inactive | inactive | inactive | – | – | –
20 | COc1ccccc1NC(=O)c1cc2ccccc2cc1O | inactive | 54.5 µM (active) | – | 7.7 µM (active) | – | inactive | inactive | 39.8 µM [fluorescent] (active) | inactive | – | – | –
21 | C[C@H]1c2cccc(O)c2C(O)=C2C(=O)[C@]3(O)C(O)=C(C(N)=O)C(=O)[C@@H](N(C)C)[C@@H]3[C@@H](O)[C@@H]21 | inactive | inactive | – | inactive | – | inactive | inactive | inactive | inactive | – | – | –
22 | COc1ccccc1N1CCN(CC(O)COc2cccc3ccccc23)CC1 (stereo not drawn) | inactive | inactive | inactive | – | – | inactive | inactive | inactive | inactive | – | – | –
23 | CCCCCCCCCCCCCCN(CCO)CCO | inactive | 48.6 µM (active) | inactive | – | – | – | – | inactive | inactive | – | – | –
24 | CN1C(=O)OC(C)(C)C1=O | inactive | inactive | inactive | – | – | inactive | inactive | inactive | inactive | – | – | –
25 | CC1=C(Br)C(=O)C(Br)=C/C1=C(/c1ccccc1S(=O)(=O)O)c1cc(Br)c(O)c(Br)c1C | inactive | inactive | – | inactive | – | inactive | inactive | inactive | inactive | – | – | –
